# Hits are enriched below; roughly 2.5% of the tested compounds scored in any of these assays.
# Cruzain noTriton = inhibitors of Trypanosoma cruzi cruzain without detergent; P25779; Potency, µM, usual class: inhibitors; purified cruzain, Z-FR-AMC fluorescence, no detergent; 200,000 compounds, 2.3% hits; further: nearly all actives have a fitted effect of over 40% in size
# Target sequence (P25779 123-467 limits assumed): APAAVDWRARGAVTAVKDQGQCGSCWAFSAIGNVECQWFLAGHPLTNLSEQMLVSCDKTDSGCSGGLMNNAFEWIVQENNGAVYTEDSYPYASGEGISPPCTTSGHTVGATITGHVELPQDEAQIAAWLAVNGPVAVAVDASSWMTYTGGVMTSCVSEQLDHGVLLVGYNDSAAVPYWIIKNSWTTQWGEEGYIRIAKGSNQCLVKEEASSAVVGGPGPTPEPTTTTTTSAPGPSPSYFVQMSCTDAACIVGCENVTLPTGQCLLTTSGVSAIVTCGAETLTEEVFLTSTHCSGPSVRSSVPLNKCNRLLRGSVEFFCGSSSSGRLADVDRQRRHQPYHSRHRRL
#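 Purified cruzain at 1.5 nM, pre-incubated 15 min with compound at room temperature in 100 mM sodium acetate pH 5.5, 5 mM DTT, 0.00005% Triton X-100. Reaction started with 2 uM Z-FR-AMC; AMC fluorescence increase over 60 s gives rate.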
# Cruzain Triton = inhibitors of Trypanosoma cruzi cruzain with detergent; AID 1478; 200,000 compounds, 0.43% hits; P25779; purified cruzain, Z-FR-AMC fluorescence, 0.01% Triton; Potency, µM, hits mostly inhibitors; further: nearly all actives have a fitted effect of over 40% in size
#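 Detergent-containing run (0.01% Triton X-100) in acetate buffer pH 5.5 with 5 mM DTT: enzyme at 1.5 nM final, 15 min compound preincubation at room temperature, then 2 uM Z-FR-AMC substrate. Activity taken as 60 s fluorescence increase at 360/450 nm.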
# A number is an active result; i = inactive; ? = inconclusive. The call rests on the fitted dose curve; in most records, active means well fitted curve in the direction sought with a large enough effect; inconclusive means small, poorly fitted or top-dose-only effect, or another doubt; inactive means no such curve, though single readings can be large; an effect the other way counts as inactive or inconclusive.
SMILES,Cruzain noTriton,Cruzain Triton
Cc1oc(-c2ccccc2)nc1C(=O)Nc1nccs1,i,i
O=C(Nc1ccc2oc(-c3ccc4ccccc4c3)nc2c1)c1cc(Cl)ccc1Cl,5µM,i
O=C(Nc1nnc(S(=O)(=O)N2CCc3ccccc32)s1)c1ccccc1Cl,i,i
CCOc1ccccc1CNC(=O)C1CCN(c2nnc(-n3c(C)ccc3C)s2)CC1,i,i
Cc1ccc(C2c3[nH]c4ccccc4c3CCN2C(=O)CCc2ccccc2)cc1 (stereo unspecified),?,i
CCOc1ccc(C(=O)c2cnc3ccc(Cl)cc3c2S(=O)(=O)c2ccc(C)cc2)cc1,i,i
Cc1nn2cc(-c3ccc(-c4ccccc4)cc3)nc2s1,13µM,i
NC(=S)N/N=C/c1coc2c(ccc3ccccc32)c1=O,0.63µM,?
COc1cccc(NC(=O)C2CCCN(c3nnc(-n4c(C)ccc4C)s3)C2)c1 (stereo unspecified),i,i
Cc1cc(NC(=O)CNC(=O)C2CCCCC2)no1,i,i
Cc1ccc(/C=C2\CCC3=C2OC(N)=C(C#N)C3c2ccc(C)cc2)cc1 (stereo unspecified),25µM,i
S=C(NCCN1CCOCC1)N/N=C/c1c2ccccc2cc2ccccc12,?,i
Cc1cccc(N2CCN(C(=O)c3ccc(Cl)c(S(=O)(=O)NCc4ccco4)c3)CC2)c1C,i,i
Cc1ccc(S(=O)(=O)N(C)c2ccc(OCC(=O)Nc3nc4c(ccc5ccccc54)s3)cc2)cc1,4µM,i
Cc1cc(=O)n(CC(=O)NC(C)c2ccccc2)c2c1c(C)nn2C (stereo unspecified),i,i
COc1cccc(N2CCN(C(=O)c3cccn3-c3nnc(N4CCCCC4)s3)CC2)c1,i,i
O=[N+]([O-])c1cccc(/C=N/Nc2nc(N3CCOCC3)nc(N3CCOCC3)n2)c1,i,i
NC(=O)CSc1nnc(-c2cc3ccccc3o2)n1Cc1ccccc1,?,i
COc1cc(NC(=O)C2CCN(S(=O)(=O)c3c(C)noc3/C=C/c3c(C)cc(C)cc3C)CC2)cc(OC)c1,i,i
CCOc1ccc(N2C(=O)N(Cc3ccc(C)cc3C)c3ccccc3S2(=O)=O)cc1,25µM,i
Cc1cccc(C(C)C)c1NC(=O)c1ccc2c(c1)CCCN2S(C)(=O)=O,i,i
CCOC(=O)c1cccc(NS(=O)(=O)c2ccc(-c3cnc(C4CC4)o3)cc2)c1,i,i
NC(=[SH+])N=N/C=C1/C=CC=CN1.O=S(=O)(O)O.[Fe],i,i
COc1cc(NC(=O)c2cc(Cl)ccc2Cl)ccc1NC(=O)c1cc2ccccc2o1,16µM,i
CC(C)CC(=O)Nc1ccc(C(=O)NNC(=O)C(c2ccccc2)c2ccccc2)cc1,25.1µM,i
SMILES,Cruzain noTriton,Cruzain Triton
CN1[C@@H]2CC[C@@H]1CC(OC(=O)[C@H](CO)c1ccccc1)C2 (stereo partly specified),i,i
CCOC(=O)N/N=C/c1c(C)nn(-c2ccccc2Cl)c1Cl,i,i
Cc1cccc(C2=NN(c3ccccc3)[C@H](CO)[C@H]2C)c1,35.5µM,i
CCOC(=O)CSc1nnc([C@H](Cc2ccccc2)NC(=O)OC(C)(C)C)o1,i,i
CN(C)c1ccc(Sc2nnc(NC(=O)Nc3ccc(Cl)cc3Cl)s2)cc1,10µM,i
CCOc1ccc(NC(=O)c2ccc3nc(Cc4ccccc4)oc3c2)cc1,i,i
Cc1ccc(NC(=O)CSc2nc3nccnc3c(=O)n2CCc2c[nH]c3ccccc23)cc1,i,i
O=C(NNc1nc(-c2ccccc2)c2cc(Br)ccc2n1)c1ccc(S(=O)(=O)N2CCCCC2)cc1,25µM,i
COCCn1c(=O)cnc2cnc(N3CCNCC3)nc21,i,i
O=C(CSc1nnc(NC(=O)c2ccccc2Cl)s1)Nc1ccc2c(c1)oc1ccccc12,4µM,i
CCN1CCN(c2c(S(=O)(=O)c3ccc(C)c(C)c3)cnc3cc(OC)c(OC)cc23)CC1,i,i
N#CC1=C(N)OC2=C(CCc3ccccc32)C1c1ccccc1 (stereo unspecified),i,i
COc1ccc2cc(C(=O)NCc3ccc4c(c3)CCN4C(=O)c3ccc(C)cc3)[nH]c2c1,13µM,i
Cc1ccc(Cl)cc1-n1c(=O)c2sc3ccccc3c2n(CC(=O)NC2CCCCC2)c1=O,?,i
O=C(CNC(=O)C1CCCCC1)OCc1cc(=O)oc2ccc3ccccc3c12,i,3.2µM
O=C1CS(=O)(=O)C2(C(=O)N(Cc3ccccc3Cl)c3ccccc32)N1c1ccc(F)cc1 (stereo unspecified),2.5µM,i
CCN(CC)C(=O)CSc1nc(-c2ccccc2)cc(-c2ccc(OC)cc2)c1C#N,i,i
Cc1nc2c3ccccc3nc(NNC(=O)CCC(=O)N3CCN(c4cc(Cl)ccc4C)CC3)n2n1,?,i
CCCCN(CCCC)S(=O)(=O)c1ccc(NC(=O)c2c(-c3ccccc3)noc2C)cc1,i,i
COc1ccc2[nH]c(=O)c(CN(CCO)S(=O)(=O)c3c(C)ccc4nsnc34)cc2c1,i,i
COC(=O)CSc1nc(N)c2c3c(sc2n1)CCCC3,i,i
COCCn1c(SCc2nc3scc(-c4ccc(Cl)cc4)c3c(=O)[nH]2)nnc1-c1cccc(C)c1,25µM,i
O=C(c1cnccn1)N1CCC[C@@]2(CCN(Cc3ccccc3)C2)C1,i,i
Cc1cccc(-n2ncc(C(=O)NCc3ccccn3)c2C2CCN(C(=O)OC(C)(C)C)CC2)c1,?,i
Cc1ccc(C)c(Cn2c(=O)n(CCc3ccccc3)c(=O)c3c(C)c(C)sc32)c1,i,i
SMILES,Cruzain noTriton,Cruzain Triton
COC(=O)c1ccccc1NC(=O)N1CCC(n2c(C)nc3cccnc32)CC1,?,i
CCOC(=O)c1sc(NC(=O)COC(=O)CNC(=O)C2CCCCC2)c(C(=O)OCC)c1C,i,2.24µM
O=C(Nc1nnc(COc2ccc(F)cc2)s1)c1cccs1,25.1µM,i
Cc1nn(C(C)C(=O)Nc2cccc(F)c2)c(=O)c2c1sc1ccccc12 (stereo unspecified),?,i
CC(C)c1ccc(NC(=O)c2cc3c(s2)-c2ccccc2SC3)cc1,10µM,i
CC(=O)c1cccc(NC(=O)C2CCN(S(=O)(=O)c3ccc4c(c3)CCCN4C(C)=O)CC2)c1,i,i
O=C(Cc1c(O)c2ccccc2[nH]c1=O)N(Cc1ccccc1)Cc1ccccc1,i,i
COc1ccc(F)cc1S(=O)(=O)NCC(c1ccco1)S(=O)(=O)c1ccc(F)cc1 (stereo unspecified),i,i
Cc1cccc(NCCC(=O)c2ccc(Br)cc2)c1,i,i
O=S(=O)(Nc1ccc(-c2nc3cccnc3s2)cc1)c1cccs1,13µM,i
O=C(C[n+]1ccc2ccccc2c1)Nc1cc(C(F)(F)F)ccc1Cl,i,i
O=[N+]([O-])c1cccc(C(=S)N2CCN(c3ccccc3)CC2)c1,i,i
CCn1c(=O)c2cc(C(=O)NC3CCC(C)CC3)sc2c2ccccc21 (stereo unspecified),i,i
c1ccc2c(c1)nc(Nc1ccc3c(c1)OCO3)c1nnnn12,25µM,i
COc1cc(C(=O)N2CCN(c3ccc(Nc4ccccc4)nn3)CC2)cc(OC)c1OC,i,i
